The sample as a whole holds a higher share of hits than the screen did.
NPSR antag: neuropeptide S receptor (human) antagonism, cAMP. Q6W5P4. CHO-NPSR cells, cAMP TR-FRET, antagonist mode. Potency, µM (titrated, usually from 38.3 µM), for inactives: at the top dose activity change, negative = inhibition, most hits filed as inhibitors. hit rate 1% among 220,000. AID 1461; also: potency is read from the fitted curve at half-maximal effect; % is scaled to controls: 0 for no effect and ±100 for the full control effect; nearly all actives have a fitted effect of over 50% in size
RXFP1 antag: antagonists of human relaxin receptor RXFP1; Q9HBX9; HEK293-RXFP1, relaxin-stimulated cAMP HTRF, 30 min; active compounds read low; activity change, negative = inhibition, % at 57.5 µM; hit rate 0.59% among 350,000; AID 1259400;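 active = activity change of -60% or lower, but not beyond a set lower limit; inconclusive = change between -60% and -40%, or beyond the set limit; inactive = change above -40%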; also: % is scaled to controls: 0 for no effect and ±100 for the full control effect
TSHR antagonist: antagonists of human thyroid stimulating hormone receptor. hit rate 0.2% among 330,000. TSHR-expressing cells, TSH-stimulated cAMP HTRF, 2 h; active compounds read low. activity change, negative = inhibition, % at 11.5 µM. P16473;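 active = activity change below a set negative limit, meaning inhibition stronger than a set level, cut at about -70% in these data; inconclusive = activity change between two set negative limits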; also: % is scaled to controls: 0 for no effect and ±100 for the full control effect
Target sequence (P16473 whole entry, looked up): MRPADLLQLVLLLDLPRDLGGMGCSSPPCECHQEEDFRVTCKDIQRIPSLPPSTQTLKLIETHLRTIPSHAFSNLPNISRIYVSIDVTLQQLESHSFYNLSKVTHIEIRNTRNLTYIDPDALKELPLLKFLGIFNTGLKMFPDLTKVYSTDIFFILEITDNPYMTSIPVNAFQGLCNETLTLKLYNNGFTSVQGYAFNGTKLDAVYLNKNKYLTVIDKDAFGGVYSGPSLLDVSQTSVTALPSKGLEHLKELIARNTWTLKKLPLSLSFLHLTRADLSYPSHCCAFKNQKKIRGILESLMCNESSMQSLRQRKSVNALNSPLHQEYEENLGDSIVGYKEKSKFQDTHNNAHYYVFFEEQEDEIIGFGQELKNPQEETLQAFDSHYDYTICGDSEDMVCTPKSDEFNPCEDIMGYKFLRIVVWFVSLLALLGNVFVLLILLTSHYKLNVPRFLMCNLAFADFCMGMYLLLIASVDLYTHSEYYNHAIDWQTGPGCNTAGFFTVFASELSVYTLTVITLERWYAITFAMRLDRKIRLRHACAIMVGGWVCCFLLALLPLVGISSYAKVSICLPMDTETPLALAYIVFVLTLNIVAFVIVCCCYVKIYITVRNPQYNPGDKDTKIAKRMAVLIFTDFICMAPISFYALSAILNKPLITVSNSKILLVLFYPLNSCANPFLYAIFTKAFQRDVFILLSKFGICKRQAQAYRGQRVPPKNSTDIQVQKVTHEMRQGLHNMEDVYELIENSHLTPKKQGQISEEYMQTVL
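Read-out is FRET at 665 nm (cryptate excitation 337 nm) from a cryptate-tagged anti-cAMP antibody, competed by cell cAMP against cAMP-d2. Compounds are tested on freshly harvested TSHR cells challenged with 4nM TSH (EC80) for 2 hours at 37 deg C.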
TCR act: T cell receptor activation | Potency, µM (top dose mostly 9.22 µM), inactives show at the top dose activation of IL-2 secretion, actives largely listed as activators | 330,000 tested, under 10 active | primary human leukocytes, anti-CD3, IL-2 HTRF, 48 h | AID 504894; also: % of control where 0% means no effect
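Activity was scored as IL-2 release from primary human leukocytes given only a TCR signal (a-CD3 beads) plus compound for 48 hr. Detection used a two-antibody HTRF format read at 665nm.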
RXFP1 ag: RXFP1 (human) receptor agonism | hit rate 0.3% among 370,000 | Potency, µM (doses to about 57.5 µM), inactives show at the highest dose activation, usual class: activators | HEK293T-RXFP1 cAMP TR-FRET, 30 min; response scale: percent of porcine relaxin response, buffer zero | AID 2676; also: potency is read from the fitted curve at half-maximal effect; % is scaled to controls: 0 for no effect and ±100 for the full control effect; nearly all actives have a fitted effect of over 60% in size
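Agonist response is measured as cAMP accumulation in an RXFP1-transfected HEK293T line under PDE4 inhibition. Values are scaled between buffer-only and 29 nM porcine relaxin, and EC50s come from standard Hill equation fits.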
PTHR1 ag: PTHR1 (human) receptor agonism. HEK293 GP2 PTHR1 cells, GloSensor cAMP luminescence, 1 h. Potency, µM (top dose mostly 115 µM), without a hit: at the highest dose activation, usual class: activators. hit rate 0.075% among 410,000. Q03431. AID 743266; also: potency is read from the fitted curve at half-maximal effect; nearly all actives have a fitted effect of over 55% in size
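HEK-293-derived GP2 cells expressing PTHR1 and a GloSensor cAMP reporter, 3,000/well, plated overnight, given luciferin plus IBMX (each 0.5 mM as added) for 1 h at 37 °C, then compound for 1 h at 37 °C. Luminescence was read after 15 min at room temperature.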
Starred values were filed as active, the others as inactive; i = inactive; ? = inconclusive; . = not tested or not shown; [ ] = remark or other dose. Unless noted, calls follow the shape of the dose curve; as a rule, active = well fitted curve in the direction sought with a large enough effect; inconclusive = small, poorly fitted or top-dose-only effect, or another doubt; inactive = no such curve, though single readings can be large; an effect the other way counts as inactive or inconclusive.

SMILES	NPSR antag	RXFP1 antag	TSHR antagonist	TCR act	RXFP1 ag	PTHR1 ag
CCN(CC)c1ccc(C(=O)OCC(=O)N2CCCC2)cc1	.	-16.6	-111.5*	-2.3%	1.5%	i
COc1ccc2nc(SCc3ncc(C)c(OC)c3C)[nH]c2c1	.	-2.6	.	.	.	.
CCCC(=O)NC(c1ccco1)c1cc(Cl)c2cccnc2c1O (centres undefined)	-27.4%[46.1 µM]	-66.5*	3.9	0.6%	0.4%	-5.4%[57.5 µM]
Cc1cccc(Nc2nc(-c3ccccc3)c3cc(C)ccc3n2)c1	.	-10.1	.	.	1.3%	i
COc1ccccc1N=Nc1nc(-c2ccccc2)c(-c2ccccc2)[nH]1	12.6µM*	2.1	-12.5	1.0%[46.1 µM]	0.1%	-10.9%
COc1ccc(-n2nc(C(=O)NCC(=O)NCCCN3CCOCC3)c3ccccc3c2=O)cc1	.	31.6	25.9	-2.7%	15.8µM*	i
C=CCn1c(SCc2ccccc2)nc2scc(-c3ccc(C)o3)c2c1=O	0.0%[46.1 µM]	7.4	6.4	0.5%	1.2%	i
CCCN(CCC)CCNC(=O)C1CCN(c2nc3ccc(CC)cc3s2)CC1	.	-15.2	.	.	-3.3%	i
COc1ccc(-n2nc(C(=O)NCC(=O)NCCCN3CCOCC3)c3ccccc3c2=O)cc1Cl	.	16.7	6.6	9.3%	?	i
COc1ccccc1CCNC(=O)c1ccc2c(c1)c(C)c(C)n2C	.	-23.3	.	.	-0.4%	-13.1%
COc1ccc(NC(=O)CSc2ccc3nc(-c4ccccc4)cn3n2)c(OC)c1	.	-4.7	.	.	18.5%	-50.5%
CC1(C(=O)N/N=C/c2c(F)c(F)c(F)c(F)c2F)CC1(Cl)Cl (centres undefined)	.	-67.6*	.	-1.4%	.	-28.8%
COc1ccc(-c2cn[nH]c2-c2ccc(OCc3ccc(F)cc3)cc2O)cc1OC	-50.8%	-72.9*	-2.3	-0.7%	1.9%	-21.3%
Cc1ccc2c(c1)C(c1ccc(F)cc1)N(C(=O)c1ccc(S(=O)(=O)N3CCCCC3)cc1)CC(=O)N2 (centres undefined)	.	-12.3	.	.	0.1%	9.2%
CCCCN(CCCC)C(=S)N/N=C/c1c(C)[nH]n(-c2ccccc2)c1=O	7.8%[46.1 µM]	25.6	-6.3	-0.1%	-2.6%	-18.8%[57.5 µM]
CC(C)c1ccc(-c2c(C#N)c(N)nc(SCC(=O)N3CCCCC3)c2C#N)cc1	10µM*	9.4	1.3	3.5%	22.4µM*	-2.3%[57.5 µM]
CC(=O)Nc1ccc(NC(=O)CSc2ccc3nnc(-c4cccnc4)n3n2)cc1	.	0.8	46.3	-18.0%	8.91µM*	i
N#CC(C#N)=C1NC(N)=C(C#N)C(c2ccccc2)=C1C#N	.	.	-3.9	.	28.2µM*	.
Cc1ccccc1CNC(=O)c1oc2c(c1C)-c1[nH]ncc1CC2	.	-6.4	.	.	-0.5%	i
CCOc1cc(CNCCO)cc(Br)c1OCc1ccccc1Cl	15.3%[46.1 µM]	-74.1*	-3.9	-1.6%	-0.6%	-16.5%[57.5 µM]
Cc1ccc(NN2C(=O)C=C(c3ccc(Cl)cc3)C2=O)cc1	7.94µM*	-95.6*	6.1	-4.4%	1.7%	-20.4%
CCN(CC)S(=O)(=O)c1ccc(NC(=O)c2nn(C)c3c2CSc2ccccc2-3)cc1	.	20.7	.	.	-3.9%	i
Nc1cc(N)nc(SCc2cc([N+](=O)[O-])cc3c2OCOC3)n1	17.0%	-0.4	27.6	1.5%	12.4%	-6.8%
O=C(O)c1cccc(Cn2c(Cl)c(/C=N/Nc3ccccc3)sc2=O)c1	-40.2%	-73.6*	1.1	-3.4%	-5.0%	i
Cc1ccc(Cl)cc1N1CCN(C(=O)c2cccn2-c2nnc(N3CCCC3)s2)CC1	.	-82.7*	.	.	-3.7%	-22.4%
SMILES	NPSR antag	RXFP1 antag	TSHR antagonist	TCR act	RXFP1 ag	PTHR1 ag
COc1cccc(-c2nc(CS(=O)(=O)CC(=O)N3CCCCC3)c(C)o2)c1	.	-1.1	-96.9*	-7.3%	2.0%	i
CCCC(O)(c1ccc(CC)cc1)C(CN1CCOCC1)c1ccccc1 (centres undefined)	.	-62.4*	13.0	1.6%	-2.8%	-12.1%
Cc1ccc(C(C)C)c(OCc2ccc(C(=O)N/N=C/c3cccc(O)c3O)cc2)c1	10µM*	-26.7	-12.7	4.0%[46.1 µM]	-0.1%	i
COc1cc2c(=O)c(C(=O)c3ccc(F)cc3)cn(Cc3cccc(F)c3)c2cc1OC	.	-4.4	.	.	0.6%	-25.3%
Cc1ccc(C(C(=O)NCC2CCCO2)N(C(=O)c2snc(C(N)=O)c2N)c2ccc(F)cc2)o1 (centres undefined)	.	?	-7.9	-2.3%	0.4%	-4.8%
COC(=O)CS(=O)(=O)c1nnc([C@H](Cc2ccccc2)NC(=O)OC(C)(C)C)o1	7.94µM*	?	-11.0	-6.4%	-0.4%	-46.5%
Nc1c(C(=O)NCC2CCCO2)sc2nc3c(c(-c4ccco4)c12)CC/C3=C\c1ccco1 (centres undefined)	-13.1%	-102.4*	-9.3	0.7%[46.1 µM]	1.4%	-16.0%
Cn1c(CNC(=O)c2ccco2)nnc1SCC(=O)N1CCN(c2ccccc2F)CC1	.	-93.5*	-4.4	0.9%	-2.5%	?
CCCCCNC(=O)C1CCC(Cn2c(=O)c3sccc3n(CC(=O)NCc3cccc(OC)c3OC)c2=O)CC1 (centres undefined)	.	.	.	.	?	i
CCc1ccccc1NC(=O)CN(Cc1ccccc1)S(=O)(=O)c1ccc(Br)cc1	.	-14.2	.	.	-2.4%	-8.8%
O=C(CSc1ccc2nc(-c3ccccc3)cn2n1)Nc1cccc(F)c1	.	-3.2	.	.	14.1%	i
COc1ccccc1CNC(=O)c1ccc2c(c1)N(Cc1cc(C)ccc1C)C(=O)c1ccccc1S2	.	-19.3	.	.	0.5%	i
COC(=O)c1ccc(CCc2cc(O)ccc2O)cc1	.	-71.9*	.	-2.4%	.	-32.8%
Cc1ccccc1OCC(=O)Nc1sc(C(=O)Nc2cccc(C)c2C)c(C)c1C#N	3.98µM*	-1.4	3.2	.	8.91µM*	-10.2%[57.5 µM]
CCC/C=N/Nc1nc2ccccc2s1	0.0%	-90.8*	4.2	-3.9%	0.2%	-27.6%
COc1ccc(C2C(=O)N(C3CCCCCC3)CC(=O)N2CCc2ccc(OC)c(OC)c2)cc1 (centres undefined)	.	15.4	.	.	1.3%	23.3%
